# JMJD2A Tudor = blocks the human JMJD2A Tudor domain; O75164; AlphaScreen JMJD2A-Tudor / H3K4me3 peptide binding; Potency, µM (doses to about 114 µM), without a hit: at the top dose activity change, negative = inhibition, actives largely listed as inhibitors; actives 4.4% (n = 390,000); AID 504339; also: potency is read from the fitted curve at half-maximal effect; % is scaled to controls: 0 for no effect and ±100 for the full control effect; nearly all actives have a fitted effect of over 50% in size
# PLK1 PBD inh = blocks phosphopeptide binding to human PLK1 polo-box domain. Potency, µM, inactives show max response, negative = inhibition, most hits filed as inhibitors. Plk1 PBD binding of FITC phosphopeptide, fluorescence polarization. actives 2.8% (n = 360,000). P53350; also: potency is read from the fitted curve at half-maximal effect; series mostly up to about 57 µM; % is scaled to controls: 0 for no effect and ±100 for the full control effect; nearly all actives have a fitted effect of over 65% in size
# HP1b binding inh = inhibitors of HP1-beta chromodomain binding to methylated histone tails | P83916 | AlphaScreen HP1-beta / biotin-H3K9me3 peptide binding | Potency, µM (series often up to 114 µM), for the others: top-dose activity change, negative = inhibition, actives largely listed as inhibitors | actives 0.56% (n = 390,000); also: potency is read from the fitted curve at half-maximal effect; nearly all actives have a fitted effect of over 70% in size
#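 HP1-beta protein (50 nM final) preincubated 30 min at room temperature with biotinylated H3(1-18)K9me3 peptide (50 nM) in PBS pH 7.4, 0.01% Tween-20, then compound added for 30 min. AlphaScreen streptavidin donor/nickel chelate acceptor beads (10 ug/mL final), 30 min dark, luminescence read.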
# PI5P4K alpha inh = inhibitors of human PI5P4K alpha; actives 1.2% (n = 330,000); max response, %; AID 652105; PI5P4Kalpha enzyme, ADP-Glo luminescence, 60 min; hits give low values; active = max response of -50% or lower; inconclusive = between -30% and -50%; inactive = -30% or higher; also: value at the top dose of about 77 µM; % is scaled to controls: 0 for no effect and ±100 for the full control effect
#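 Human PI5P4Kalpha with substrate in 0.038 M HEPES pH 7.4, 0.28 mM EGTA, 0.1% CHAPS, 5% DMSO; reaction started with 5 microM ATP (final), 60 min at room temperature. ADP formed read by ADP-Glo luminescence.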
# BAZ2B inh = blocks human BAZ2B; AlphaScreen BAZ2B-H3K14Ac peptide displacement; Potency, µM (series often up to 114 µM), without a hit: top-dose activity change, negative = inhibition, hits mostly inhibitors; actives 4.4% (n = 360,000); AID 504333; also: potency is read from the fitted curve at half-maximal effect; % is scaled to controls: 0 for no effect and ±100 for the full control effect; nearly all actives have a fitted effect of over 60% in size
#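 AlphaScreen displacement: compounds (up to 110uM) incubated 30 min at room temperature with a preformed 50 nM BAZ2B/50 nM biotinylated H3K14Ac peptide complex in PBS pH 7.4 with Tween-20. Donor and acceptor beads at 10 ug/mL final added, 20 min light-protected before reading.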
# GCN5L2 inh = inhibitors of human GCN5L2 histone acetyltransferase | Q92830 | GCN5L2 HAT assay, ThioGlo1 CoA-SH fluorescence | Potency, µM (doses to about 58.9 µM), inactives show at the top dose activity change, negative = inhibition, actives largely listed as inhibitors | actives 0.21% (n = 390,000) | AID 504327; also: potency is read from the fitted curve at half-maximal effect; % is scaled to controls: 0 for no effect and ±100 for the full control effect
#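 Titration-based screen in which CoA formation is detected via maleimide probe ThioGlo1 (50uM) turning fluorescent on thiol reaction; substrates H3(1-25) 75uM and acetyl-CoA 70uM, GCN5L2 20nM, 20 min incubation at room temperature.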
# The depositor's hits bear a star; ? = inconclusive; · = not tested or not shown; ! = not confirmed by another sample; [ ] = remark or other dose. This is a sample that favours compounds with a hit; in the whole collection about 7% have one here. Unless noted, calls follow the shape of the dose curve; as a rule, active = well fitted curve in the direction sought with a large enough effect; inconclusive = small, poorly fitted or top-dose-only effect, or another doubt; inactive = no such curve, though single readings can be large; an effect the other way counts as inactive or inconclusive.
SMILES,JMJD2A Tudor,PLK1 PBD inh,HP1b binding inh,PI5P4K alpha inh,BAZ2B inh,GCN5L2 inh
Cc1ccc(C(=O)Nc2ccc(-c3cn4cccnc4n3)cc2)cc1C,3.0%,·,42.3%,·,-16.5%,-1.9%
O=C(COC(=O)CCNS(=O)(=O)c1ccccc1F)Nc1nnc(-c2ccccc2)o1,-20.7%,-1.2%,28.8%,-2.4,-35.1%,-1.8%
Cc1cccc(OCCCCNCc2ccccc2)c1,-11.3%[11.4 µM],-9.0%,?,-6.7,50.1µM*,-6.1%
O=C1c2ccccc2C(=O)N1c1cncc2ccccc12,-27.9%,·,·,·,·,·
COc1ccccc1CNc1ccc(-c2nc(-c3cccc(C)c3)no2)cc1[N+](=O)[O-],-16.9%,·,44.8%,·,1.3%,-3.5%
CN(C)c1ccc(N/C=C/C(=O)c2ccco2)cc1,?,0.9%,-38.1%,?,35.5µM*,-12.0%
Oc1ccc(CCNc2c3ccccc3nc3ccccc23)cc1O,28.2µM*,26.7µM*,14.1%,-10.5,?,-4.5%
CCOc1cc(/C=C\[N+](=O)[O-])ccc1OCC(=O)N1CCOCC1,6.2%,21.2µM*,9.1%,-17.9,0.4%,1.9%
Cc1cc(C)c(C)c(OCCOCCNCc2ccccc2)c1,79.4µM*,-2.1%,-17.4%,-0.6,?,-8.5%
Cc1c(N=NC2=C(O)CC(C)(C)CC2=O)c(=O)n(-c2ccccc2)n1C,50.1µM*,-14.6%,?,-11.9,35.5µM*,-5.7%
CN1CCS/C1=C/C=C1/SC(=S)N(Cc2ccccc2)C1=O,?,33.2%,12.6µM*,1.9,10µM*,-8.7%
Cc1ccc(Cl)cc1N1CCN(S(=O)(=O)c2ccc3[nH]c(=O)ccc3c2)CC1,-9.7%,-0.5%,37.3%,-4.3,-18.9%,-8.3%
COCC(C)NC(=O)c1cc2c(ccc3ccccc32)oc1=O (configuration not stated),16.0%,-4.2%,49.7%,8.4,7.7%,-16.7%
CCc1ccc(CN(C)CC(O)COc2cccc3ccccc23)cc1 (configuration not stated),2.51µM*,3.3%,?,20.8,-29.2%,-8.6%
Cc1ccc(S(=O)(=O)N2CCCc3cc(NC(=O)c4c(F)cccc4F)ccc32)cc1,?,26.7µM*,7.2%,-0.5,?,?
Cc1ccc(NC2CCCN(C(=O)c3cn(C)c4ccccc34)C2)cc1C (configuration not stated),25.1µM*,-5.7%,-14.1%,8.7,?,-15.4%
COc1ccc(-c2cnc(SCC(=O)Nc3ccc4c(c3)OCO4)n2Cc2ccco2)cc1,20µM*,-11.3%,?,-2.0,?,?
COc1ccc(NC(=O)C(CC(=O)O)C(C)c2ccccc2)cc1 (configuration not stated),14.1µM*,9.47µM*,-17.2%,-10.2,7.3%,-10.9%
CC(Nc1nc(=S)nc(Nc2ccc(F)cc2)[nH]1)c1ccccc1 (configuration not stated),-26.2%,13.4µM*,-11.4%,-7.6,-13.5%,0.5%
CC(C)(C)OC(=O)Cc1nnc(-c2cc3ccccc3[nH]2)o1,-1.4%,·,·,·,·,·
CCc1ccc2[nH]c(O)c(N=NC3=NC(=O)CS3)c2c1,-4.4%[11.4 µM],-23.7%,-10.6%,-20.8,39.8µM*,-12.8%
Cc1ccccc1C(=O)Nc1nnc(S(=O)(=O)N(C)Cc2ccco2)s1,-18.9%,-10.1%,43.9%,-14.9,-20.1%,-2.1%
CCN(CC)S(=O)(=O)c1ccc(N2CCN(C)CC2)c(NC(=O)CN2C(=O)NC3(CCCCC3)C2=O)c1,-10.5%,-13.0%,28.5%,-3.9,·,·
CC1(C(=O)NS(=O)(=O)c2cccc(Cl)c2)CCN1C(=O)CC1CCCC1 (configuration not stated),·,-14.1%,·,-9.1,·,·
CN(CC(=O)Nc1ccc(N2CCOCC2)cc1)CC(=O)Nc1ccc(N2CCOCC2)cc1,-29.4%,-14.0%,26.9%,-3.7,-12.4%,-23.7%
SMILES,JMJD2A Tudor,PLK1 PBD inh,HP1b binding inh,PI5P4K alpha inh,BAZ2B inh,GCN5L2 inh
Clc1ccc(Cl)c(OCCCCNCc2ccccc2)c1,1.26µM*,-3.8%,?,6.2,?,-2.7%
Cc1csc(C(C)NC(=O)c2ccc(OC3CCN(CCc4ccccc4)CC3)cc2)n1 (configuration not stated),-29.5%,29.9µM*,10.5%,2.4,-23.4%,-6.3%
CCN(CC)S(=O)(=O)c1ccc(NC(=O)CCN2C(=O)C3CC=CCC3C2=O)cc1 (configuration not stated),?,0.2%,66.6%,8.1,-4.3%,3.2%
O=c1c2cc([N+](=O)[O-])ccc2sn1-c1ccccc1,·,2.67µM*,·,-99.6*,·,·
CC1CCCN(S(=O)(=O)c2ccc(NC(=O)CCN3C(=O)c4ccccc4C3=O)cc2)C1 (configuration not stated),-5.8%,-8.1%,8.0%,-6.4,8.9%,-6.2%
CCn1nnnc1NC(=O)c1ccc2ccccc2c1,-7.2%,-5.0%,26.7%,3.9,0.2%,2.1%
Cc1ccc(NC(=O)/C(C#N)=C(\N)C(Cl)(Cl)Cl)nc1,-7.8%[57.1 µM],23.8µM*,16.1%,-16.8,56.2µM*,-7.9%
C=CCOc1ccc(CN(C)CC(=O)Nc2ccccc2[N+](=O)[O-])cc1,12.6µM*,-4.4%,?,-3.3,·,-6.0%
COc1cccc(OC)c1C(=O)OCC(=O)N(C)c1ccccc1,?,26.7µM*,-3.4%,-8.5,6.0%,-6.7%
CCC(C)(C)NC(=O)CN(C(=O)CCC(=O)Nc1nccs1)c1cccc(C)c1C,-20.0%,-12.1%,21.9%,8.3,-37.2%,-3.4%
CN(CC(=O)Nc1ccccc1Cl)C(=O)c1ccc(-c2cccc(C(F)(F)F)c2)o1,-31.4%,?,-5.8%,2.2,-25.2%,-29.2%
O=C(Nc1ccc(C(=O)Nc2ccc(C(=O)Nc3ccc(S(=O)(=O)O)c4cc(S(=O)(=O)O)cc(S(=O)(=O)O)c34)cc2)cc1)Nc1ccc(C(=O)Nc2ccc(C(=O)Nc3ccc(S(=O)(=O)O)c4cc(S(=O)(=O)O)cc(S(=O)(=O)O)c34)cc2)cc1,·,·,·,·,·,15.8µM*!
c1ccc(N2CCN(c3ccccc3)C2c2cccnc2)cc1,?,-5.4%,-18.1%,8.9,?,-1.7%
OC[C@@H](O)C(O)[C@@H](O)CO (some centres not stated),·,·,·,·,·,-17.0%
Cc1nc(SCC(=O)N2CCCC2=O)nc(C)c1C,-13.7%,-27.0%,41.5%,-4.2,·,2.7%
Cc1c(CCC(=O)O)c(=O)oc2c(C)c3occ(-c4ccc(Cl)cc4)c3cc12,?,29.9µM*,?,-17.3,56.2µM*,?
